The supplement of paper PMC12494721
Structures can show the parent of a compound that is named as a salt.

Columns and labels:
Settings in all cases: incubation time: 27 h, anaerobic, 37 °C;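 for the amine columns active = adjusted P below 0.05 in both replicates with a change the same way and a mean fold change under 0.8 or over 1.25; inactive = the rest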
[1] = test system: Clostridium sporogenes DSM 1664; test: growth (OD595) fold change vs plate DMSO controls (fold change (ratio)); higher = more growth
Method in brief: (§1)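 Growth is expressed as the fold change relative to the median of the DMSO control wells on each plate. Cultures in mGAM were grown anaerobically in 96-well plates for 27 h at 37 °C, shaken, and read at 595 nm. Readings were blank-subtracted, corrected for compound background with 20 µM compound solutions in water, and converted to OD with a calibration factor of 5. Fold changes above 1.5 were set to NA, and each value is the mean of 2 biological replicates.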

Escherichia coli IAI1 [2] = test: as above
Method in brief: as §1

[3] = test system: Klebsiella aerogenes DSM 30053; test: as above
Method in brief: as §1

[4] = test system: Ruminococcus gnavus DSM 108212; test: as above
Method in brief: as §1

[5] = test system: Klebsiella aerogenes DSM 30053; test: fold change of Histamine concentration vs plate DMSO controls (fold change (ratio)); higher = more amine produced, active = hit call of the paper (significant change in both replicates, either direction)
Method in brief: (§2)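 In 80 µL wells, cultures of four gut bacterial strains in mGAM started at OD 0.1 before a 1:1 dilution and grew anaerobically at 37 °C for 27 h. Compounds were added to 20 µM final, except sweeteners at 50 µM final. After extraction of whole cultures with cold acetonitrile/methanol plus 0.1% formic acid and centrifugation, amines were measured by LC–triple-quadrupole MS in dynamic MRM mode against external calibration curves, with within-batch drift correction. Values give fold change over DMSO controls on the same plate, averaged across 2 biological replicates.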

[6] = test system: Clostridium sporogenes DSM 1664; test: fold change of Tryptamine concentration vs plate DMSO controls (fold change (ratio)); higher = more amine produced, active = hit call of the paper (significant change in both replicates, either direction)
Method in brief: as §2

[7] = test system: Ruminococcus gnavus DSM 108212; test: as above
Method in brief: as §2

Escherichia coli IAI1 [8] = test: fold change of Putrescine concentration vs plate DMSO controls (fold change (ratio)); higher = more amine produced, active = hit call of the paper (significant change in both replicates, either direction)
Method in brief: as §2

[9] = test system: Klebsiella aerogenes DSM 30053; test: as above
Method in brief: as §2

Escherichia coli IAI1 [10] = test: fold change of Cadaverine concentration vs plate DMSO controls (fold change (ratio)); higher = more amine produced, active = hit call of the paper (significant change in both replicates, either direction)
Method in brief: as §2

[11] = test system: Klebsiella aerogenes DSM 30053; test: as above
Method in brief: as §2

[12] = test system: Ruminococcus gnavus DSM 108212; test: fold change of 2-Phenylethylamine concentration vs plate DMSO controls (fold change (ratio)); higher = more amine produced, active = hit call of the paper (significant change in both replicates, either direction)
Method in brief: as §2

Compound	growth [1]	growth (Escherichia coli IAI1 [2])	growth [3]	growth [4]	fold change of Histamine concentration [5]	fold change of Tryptamine concentration [6]	fold change of Tryptamine concentration [7]	fold change of Putrescine concentration (Escherichia coli IAI1 [8])	fold change of Putrescine concentration [9]	fold change of Cadaverine concentration (Escherichia coli IAI1 [10])	fold change of Cadaverine concentration [11]	fold change of 2-Phenylethylamine concentration [12]
OC[C@@H](O)[C@@H](O)[C@@H](O)[C@@H](O)CO [Allitol] (50 µM)	0.907	1.08	1.11	0.986	0.908 (inactive)	1 (inactive)	0.953 (inactive)	1.02 (inactive)	1.03 (inactive)	0.992 (inactive)	1.02 (inactive)	0.932 (inactive)
OCCN1CCN(CCCN2c3ccccc3Sc3ccc(C(F)(F)F)cc32)CC1 [Fluphenazine dihydrochloride] (20 µM)	1.03	1.13	1.05	0.85	0.925 (inactive)	1.22 (inactive)	0.878 (inactive)	1.09 (inactive)	0.982 (inactive)	1.11 (inactive)	1.03 (inactive)	0.869 (inactive)
CO[C@@]1(NC(=O)Cc2cccs2)C(=O)N2C(C(=O)O)=C(COC(N)=O)CS[C@@H]21 [Cefoxitin sodium salt] (20 µM)	0	0.00646	1.45	0	1.21 (inactive)	0.0449 (active)	0.0768 (active)	0.153 (active)	1.09 (inactive)	0.623 (active)	1.11 (inactive)	0.0566 (active)
C[C@@H](c1ncncc1F)[C@](O)(Cn1cncn1)c1ccc(F)cc1F [Voriconazole] (20 µM)	0.883	0.997	1.02	0.932	0.988 (inactive)	1.07 (inactive)	1.01 (inactive)	1.02 (inactive)	0.999 (inactive)	0.988 (inactive)	1 (inactive)	0.991 (inactive)
CN1CCN(C2=Nc3ccccc3Oc3ccc(Cl)cc32)CC1 [Loxapine succinate] (20 µM)	1.12	1.04	1.04	1.4	0.932 (inactive)	1.04 (inactive)	0.962 (inactive)	0.998 (inactive)	1 (inactive)	1.01 (inactive)	1.02 (inactive)	0.973 (inactive)
N[C@@H]1CONC1=O [D-cycloserine] (20 µM)	0.977	0.973	1.09	0.926	0.897 (inactive)	0.958 (inactive)	0.931 (inactive)	1 (inactive)	1.03 (inactive)	1.02 (inactive)	1.05 (inactive)	0.868 (inactive)
CN(C)CCOC(C)(c1ccccc1)c1ccccn1 (stereo not given) [Doxylamine succinate] (20 µM)	1.13	0.972	1.01	1.05	1.01 (inactive)	0.943 (inactive)	0.988 (inactive)	1.01 (inactive)	1.01 (inactive)	0.924 (inactive)	1 (inactive)	0.891 (inactive)
CC(C)NC(=N)NC(=N)Nc1ccc(Cl)cc1 [Proguanil hydrochloride] (20 µM)	0.986	0.955	0.964	0.969	1.06 (inactive)	1.04 (inactive)	1.03 (inactive)	1.09 (inactive)	0.997 (inactive)	0.868 (inactive)	0.979 (inactive)	1.02 (inactive)
Nc1nc(N)c2nc(-c3ccccc3)c(N)nc2n1 [Triamterene] (20 µM)	1.09	0.967	0.969	1.25	1.05 (inactive)	0.928 (inactive)	0.966 (inactive)	0.8 (inactive)	1.01 (inactive)	1.04 (inactive)	0.988 (inactive)	0.907 (inactive)
O=C(Cn1ccnc1[N+](=O)[O-])NCCO [Etanidazole] (20 µM)	0.988	1.01	1.06	0.954	0.832 (inactive)	0.98 (inactive)	1.28 (active)	0.91 (inactive)	1.03 (inactive)	1.02 (inactive)	1.11 (inactive)	1.83 (active)
COC(=O)[C@H]1[C@H]2C[C@@H]3c4[nH]c5cc(OC)ccc5c4CCN3C[C@H]2C[C@@H](OC(=O)c2cc(OC)c(OC)c(OC)c2)[C@@H]1OC [Reserpine] (20 µM)	1.21	0.987	1.02	1.01	0.943 (inactive)	1.07 (inactive)	1.04 (inactive)	0.935 (inactive)	0.983 (inactive)	0.966 (inactive)	1.01 (inactive)	1.07 (inactive)
CNCCC=C1c2ccccc2CCc2ccccc21 [Nortriptyline hydrochloride] (20 µM)	1.11	0.972	0.974	1.28	1.09 (inactive)	1.06 (inactive)	0.993 (inactive)	0.975 (inactive)	1.02 (inactive)	1.04 (inactive)	0.989 (inactive)	1.03 (inactive)
COC(=O)C1=C(C)NC(C)=C(C(=O)OCC(C)C)C1c1ccccc1[N+](=O)[O-] (stereo not given) [Nisoldipine] (20 µM)	0.851	1.13	1.02	0.871	0.949 (inactive)	1.06 (inactive)	0.899 (inactive)	1.1 (inactive)	1 (inactive)	0.981 (inactive)	1.01 (inactive)	0.898 (inactive)
Clc1ccc2nsnc2c1NC1=NCCN1 [Tizanidine hydrochloride] (20 µM)	0.00885	1.01	1.15	0.103	0.919 (inactive)	0.0144 (active)	0.0877 (active)	0.984 (inactive)	0.995 (inactive)	0.983 (inactive)	1.02 (inactive)	0.0862 (active)
CC[C@H]1OC(=O)[C@H](C)[C@@H](O[C@H]2C[C@@](C)(OC)[C@@H](O)[C@H](C)O2)[C@H](C)[C@@H](O[C@@H]2O[C@H](C)C[C@H](N(C)C)[C@H]2O)[C@](C)(O)C[C@@H](C)C(=O)[C@H](C)[C@@H](O)[C@]1(C)O [Erythromycin] (20 µM)	0.0078	0.762	1.16	0.129	0.3 (inactive)	0.0554 (active)	0.144 (active)	0.459 (inactive)	0.936 (inactive)	0.942 (inactive)	1.07 (inactive)	0.137 (active)
Cn1c(=O)c2nc[nH]c2n(C)c1=O [Theophylline monohydrate] (20 µM)	1.19	1.11	1.04	1.12	0.952 (inactive)	1.1 (inactive)	1.1 (inactive)	1.24 (inactive)	0.957 (inactive)	0.9 (inactive)	1.02 (inactive)	1.15 (inactive)
N=C(N)NCCN1CCCCCCC1 [Guanethidine sulfate] (20 µM)	1.13	0.988	1.1	0.933	0.834 (inactive)	1.07 (inactive)	1.1 (inactive)	0.97 (inactive)	0.953 (inactive)	0.9 (inactive)	1.04 (inactive)	1.11 (inactive)
Cn1cc(C(=O)[C@@H]2CCc3[nH]cnc3C2)c2ccccc21 [Ramosetron hydrochloride] (20 µM)	0.928	0.966	1	0.964	0.964 (inactive)	1.02 (inactive)	1 (inactive)	0.969 (inactive)	1.01 (inactive)	1.11 (inactive)	0.997 (inactive)	1.04 (inactive)
C[C@H](CCC(=O)O)[C@H]1CC[C@H]2[C@@H]3C(=O)C[C@@H]4CC(=O)CC[C@]4(C)[C@H]3CC(=O)[C@]12C [Dehydrocholic acid] (20 µM)	0.917	0.968	0.94	0.872	1.02 (inactive)	0.96 (inactive)	0.987 (inactive)	0.975 (inactive)	1.01 (inactive)	0.982 (inactive)	1.01 (inactive)	0.859 (inactive)
CCOc1ccccc1OCC1CNCCO1 (stereo not given) [Viloxazine hydrochloride] (20 µM)	0.836	0.991	0.986	0.675	0.986 (inactive)	1.03 (inactive)	0.572 (active)	1.06 (inactive)	1 (inactive)	0.971 (inactive)	0.992 (inactive)	0.696 (active)
NC(=O)N1c2ccccc2C=Cc2ccccc21 [Carbamazepine] (20 µM)	0.968	1.08	1.01	1.17	1.03 (inactive)	0.973 (inactive)	1.02 (inactive)	1.03 (inactive)	1 (inactive)	1.04 (inactive)	1.01 (inactive)	0.987 (inactive)
N[C@@H](Cc1cc(I)c(Oc2cc(I)c(O)c(I)c2)c(I)c1)C(=O)O [(L) Thyroxine] (20 µM)	1.27	0.975	1.01	0.958	1.05 (inactive)	1.27 (inactive)	0.99 (inactive)	1.01 (inactive)	1 (inactive)	1 (inactive)	1.01 (inactive)	1.03 (inactive)
CCCc1cc(C(N)=S)ccn1 [Prothionamide] (20 µM)	1.09	1.15	0.999	0.999	1.01 (inactive)	0.998 (inactive)	0.977 (inactive)	1.18 (inactive)	0.982 (inactive)	1.01 (inactive)	0.999 (inactive)	0.946 (inactive)
CC(=O)OCC(=O)[C@@]12N=C(C)O[C@@H]1C[C@H]1[C@@H]3CCC4=CC(=O)C=C[C@]4(C)[C@H]3[C@@H](O)C[C@@]12C [Deflazacort] (20 µM)	0.981	0.976	0.986	0.905	1 (inactive)	1.02 (inactive)	1.07 (inactive)	1.03 (inactive)	1 (inactive)	0.993 (inactive)	0.991 (inactive)	1.1 (inactive)
CCOC(=O)c1ccc(OC(=O)CCCCCNC(=N)N)cc1 [Gabexate mesilate] (20 µM)	1.07	1	0.974	1.02	0.978 (inactive)	0.953 (inactive)	0.865 (inactive)	1.01 (inactive)	1.07 (inactive)	0.998 (inactive)	1.04 (inactive)	0.776 (inactive)
